The panel holds about 79,000 compounds, 15% with a hit somewhere; the sample as a whole holds those more often. Unmarked numbers belong to inactive results. Active and inactive are the calls of the source. Cut-off read from the data, not from the text of the source: active = growth inhibition above about 70%; inactive = the rest.
Assay: NCI Yeast Anticancer Drug Screen. Data for the rad14 strain (AID 159);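 note: 0% = growth of vehicle-treated control cultures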
Settings: S. cerevisiae rad14 strain growth inhibition, stronger effect = higher value
Description: Growth inhibition of yeast strains with defined genetic alterations is measured as a screen for potential anti-cancer activity. Selected strains with alterations in DNA damage repair or cell cycle control were exposed to compounds and growth inhibition was measured relative to vehicle treated controls. The strain used in this assay is rad14

SMILES | growth inhibition (at 1.2 µM) [%] | growth inhibition (at 3.7 µM) [%] | growth inhibition (at 11.0 µM) | growth inhibition (at 33.0 µM) | growth inhibition (at 100.0 µM)
CCN(CC)C(=S)N/N=C(/C)c1cccc(/C(C)=N\NC(=S)N(CC)CC)n1 | -6 | 10 | 2% | 46% | 92% (active)
Cc1cc(O)cc(O)c1N=Nc1ccc([N+](=O)[O-])cc1 | -18 | -21 | -14% | 38% | 61%
COC(=O)C1=C(C)NC(C)=C(C(=O)OC)C1c1cccc(/[N+]([O-])=C/c2ccccc2)c1 | 2 | 4 | 16% | 34% | 92% (active)
CCC(=O)OCCn1c2nc(=O)[nH]c(=O)c-2nc2cc(C)c(C)cc21 | 3 | 0 | 23% | 14% | -3%
Cc1ccc(S(=O)(=O)NNC(=S)Nc2cccc3ccccc23)cc1 | -6 | -4 | -8% | -4% | -3%
OC1CCCc2c1cc1ccc3cccc4ccc2c1c34 (stereo not given) | 0 | 13 | 99% (active) | 97% (active) | 91% (active)
CN(C)c1ccc(Sc2ccc3nc(N)nc(N)c3c2)cc1 | -15 | -4 | -9% | -14% | 5%
COc1cc(C2c3cc4c(cc3OC(Nc3ccccc3)C2C)OCO4)cc(OC)c1O (stereo not given) | 1 | 1 | 4% | 5% | 51%

— PubChem BioAssay (NCI)
